# Measurements: the supplement of paper PMC7801607
# Tests used:
# CHO = assay: % viability of CHO cells (MTT); higher = less toxic; details: 48 h
# Outline: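 CHO cells were seeded at 10^6 cells/well in 200 µL and left overnight to attach. The medium was then replaced with fresh medium containing compound at 2 or 20 µM for 48 h. Survival was read colorimetrically with the tetrazolium (MTT) assay. Percent viability was expressed relative to untreated cells.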
# HepG2-A16-CD81 = assay: % inhibition of HepG2 viability (CellTiter-Glo); higher = more toxic; details: 5 µM
# [1] = tested on: Plasmodium falciparum NF54 stage IV/V gametocytes; assay: % inhibition of gametocyte viability (PrestoBlue); higher = more inhibition; details: 48 h
# Outline: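 Stage IV/V NF54 gametocytes (2% gametocytaemia, 5% haematocrit, 100 µL/well) were exposed to compound at 1 or 5 µM. Incubation was 48 h at 37 °C, stationary and hypoxic, followed by 10 µL PrestoBlue for 2 h. Fluorescence at 612 nm was read on 70 µL of transferred supernatant. Percent inhibition of gametocyte viability was normalised to DMSO and kill controls from a single run.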
# [2] = tested on: Plasmodium falciparum NF54 asexual blood stage; assay: % inhibition of asexual blood stage proliferation (pLDH); higher = more inhibition; details: 72 h
# Outline: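 Plasmodium falciparum NF54 ring-stage cultures (1% haematocrit, 2% parasitaemia) were exposed to compound at 2 or 20 µM in 96-well plates. Incubation was 72 h at 37 °C under 4% CO2, 3% O2 and 93% N2. Survival was read colorimetrically at 620 nm with the parasite lactate dehydrogenase assay. Percent inhibition of asexual proliferation was normalised to DMSO and kill controls, and the screen was run on two separate occasions.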
# [3] = tested on: Plasmodium falciparum NF54 stage IV/V gametocytes; assay: % inhibition of gametocyte viability (ATP bioluminescence); higher = more inhibition; details: 24 h
# Outline: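 In 96-well plates, compound at 1 or 5 µM was added to 30,000 density-gradient-enriched stage IV/V NF54 gametocytes per well and incubated for 24 h at 37 °C. ATP readout used the Promega BacTiter Glo bioluminescence system. Percent inhibition of gametocyte viability comes from a single run, normalised to control wells.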
# [4] = tested on: Plasmodium falciparum NF54 stage IV/V gametocytes; assay: % inhibition of gametocyte viability (luciferase reporter); higher = more inhibition; details: 48 h
# Outline: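 Percent inhibition was normalised to controls from a single run. Stage IV/V gametocytes of the NF54-Pfs16-GFP-Luc line, at 2% gametocytaemia and 2% haematocrit, were exposed to compound at 1 or 5 µM for 48 h at 37 °C under stationary, hypoxic conditions. Luminescence was then read from 30 µL lysate mixed with 30 µL Promega luciferin substrate on a GloMax-Multi+ reader with 10 s integration.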
# [5] = tested on: Plasmodium berghei ANKA liver stage in HepG2-A16-CD81; assay: % inhibition of liver stage parasite viability (luciferase); higher = more inhibition; details: 5 µM; 48 h
# Protocol: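 Single-concentration screen of the MMV Pandemic Response Box. P. falciparum NF54 asexual blood stages: pLDH assay, 72 h at 37 °C, 2 and 20 µM, n=2. Stage IV/V gametocytes (NF54): luciferase reporter (NF54-Pfs16-GFP-Luc, 48 h), ATP bioluminescence (24 h) and PrestoBlue (48 h) at 1 and 5 µM, n=1. P. berghei liver stage (luciferase in HepG2-A16-CD81, 48 h post infection) at 5 µM, n=4. All normalised to DMSO and kill controls as % inhibition.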
# 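Throughout, for % inhibition of HepG2 viability (CellTiter-Glo): HepG2-A16-CD81 hepatoma cells plated as in the liver-stage assay but without sporozoites, with DMSO wells as negative and 25 µM puromycin as positive control.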
Compound,% viability of CHO cells (CHO; 2 µM),% viability of CHO cells (CHO; 20 µM),% inhibition of HepG2 viability (HepG2-A16-CD81),% inhibition of gametocyte viability ([1]; 1 µM),% inhibition of gametocyte viability ([1]; 5 µM),% inhibition of asexual blood stage proliferation ([2]; 2 µM),% inhibition of asexual blood stage proliferation ([2]; 20 µM),% inhibition of gametocyte viability ([3]; 1 µM),% inhibition of gametocyte viability ([3]; 5 µM),% inhibition of gametocyte viability ([4]; 1 µM),% inhibition of gametocyte viability ([4]; 5 µM),% inhibition of liver stage parasite viability [5]
Cc1ncc([N+](=O)[O-])n1CC(C)O (stereo not drawn),92.2%,87.1%,7.14%,7.95%,28.2%,42.5%,65.1%,4.81%,< 0%,8.84%,10%,13.9%
NC[C@H]1OB(O)c2c(OCCCO)cccc21,123%,109%,-3.46%,10.1%,< 0%,6.89%,18.5%,< 0%,< 0%,< 0%,2.44%,-16.7%
O=[N+]([O-])c1cn(Cc2nc(O)nc(O)c2Br)cn1,95.9%,109%,-3.1%,9.08%,21.3%,38.7%,55.8%,0.137%,< 0%,< 0%,4.07%,19.1%
O=[N+]([O-])/C(Br)=C/c1ccc(Br)o1,89.2%,99.8%,-4.63%,23.1%,57%,27.6%,2.9%,6.32%,14.3%,4.3%,49.5%,15.9%
CC(=O)NC[C@H]1CN(c2ccc(N3CCSCC3)c(F)c2)C(=O)O1,105%,91.5%,4.22%,< 0%,< 0%,37.1%,49.9%,< 0%,< 0%,< 0%,< 0%,50.2%
Cn1cncc1[C@@](N)(c1ccc(Cl)cc1)c1ccc2c(c1)c(-c1cccc(Cl)c1)cc(=O)n2C,94.8%,47.9%,31.9%,21.7%,31.8%,51.2%,75.9%,15.7%,16.3%,0.69%,< 0%,60.7%
O=C(NNC(=S)Nc1ccc(Cl)cc1)c1ccncc1,116%,76.6%,4.57%,6.58%,< 0%,3.73%,-4.99%,< 0%,< 0%,< 0%,< 0%,5.18%
O=C(c1ccccc1)N1CCN(c2ccccc2NC(=O)C(Cl)(Cl)Cl)CC1,113%,74.3%,3.18%,< 0%,5.75%,50.4%,118%,< 0%,< 0%,< 0%,< 0%,28.1%
O=C(c1ccc(F)cc1)N1CCN2C(=O)c3ccccc3C12c1ccccc1 (stereo not drawn),116%,109%,-0.867%,13.1%,10.8%,37.1%,83.7%,< 0%,< 0%,< 0%,< 0%,26%
CC(Cc1ccccc1)C(=O)Nc1ccc(Cl)cc1C(=O)O (stereo not drawn),102%,99.8%,5.78%,< 0%,< 0%,35.5%,76.5%,< 0%,< 0%,13.7%,11.5%,8.73%
Oc1ccc2[nH]c(-c3ccccc3)nc2c1,107%,93%,12.1%,10.1%,13.2%,29.1%,62.2%,< 0%,< 0%,< 0%,< 0%,-35.4%
Nc1nc2c(Cc3cccnc3)c[nH]c2c(=O)[nH]1,97.2%,113%,-4.71%,26.1%,24.3%,2.83%,19.8%,< 0%,< 0%,< 0%,< 0%,27.7%
Oc1c(C(Nc2nc3ccccc3s2)c2ccc(OC(F)F)cc2)ccc2cccnc12 (stereo not drawn),79.6%,74.4%,45.6%,26.7%,60.6%,70.5%,65.8%,22.2%,24.6%,12.2%,54.3%,52.7%
Cn1c2ccccc2c(=O)c2c(O)cccc21,229%,55%,-9.48%,26.6%,21.6%,20.3%,11%,6.28%,< 0%,7.24%,< 0%,29.3%
C[C@H](c1cccc2ccccc12)N(C)Cc1ccccc1,98.5%,116%,0.334%,6.61%,7.59%,9.39%,18.9%,< 0%,< 0%,< 0%,< 0%,19.1%
C[C@H]1CC[C@@]2(O)C(C)(C)[C@@H]3CC[C@@]2(C)[C@H]1C3,119%,112%,-2.52%,< 0%,< 0%,7.01%,18.1%,< 0%,< 0%,< 0%,< 0%,29.2%
CC[C@@H](CO)NCCN[C@@H](CC)CO,85%,50.4%,-1.81%,< 0%,25%,42.9%,37.6%,0.155%,0.768%,< 0%,< 0%,32.9%
CC[C@@]1(O)C(=O)OCc2c1cc1n(c2=O)Cc2cc3c([N+](=O)[O-])cccc3nc2-1,128%,99.3%,65.7%,< 0%,< 0%,10.9%,66.6%,5.04%,< 0%,< 0%,< 0%,62.8%
Nc1nc(O)c(Br)c(-c2ccccc2)n1,89.3%,61.8%,7.28%,< 0%,16.6%,6.53%,33.7%,< 0%,< 0%,1.49%,9.71%,5.43%
